The record followed here is PubChem BioAssay (NCI).

Among the test systems are SR leukemia; RPMI-8226 leukemia; OVCAR-8 ovarian; OVCAR-5 ovarian; OVCAR-4 ovarian; SK-OV-3 ovarian; IGROV1 ovarian; OVCAR-3 ovarian; HS 578T breast; NCI/ADR-RES ovarian.
Holding throughout (assay): NCI-60 one-dose screen, 48 h (100 = growth as untreated, 0 = no growth, -100 = all killed)
Common to all, as to conditions: 10 µM unless noted

Compounds without any hit were thinned out: in the full panel of roughly 83,000, 20% have a hit.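 Single-concentration screen, 48 h exposure, 96-well plates. Endpoint: percent growth. Below 10 = active.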 Values without a mark were called inactive. Activity calls are given as the source filed them.

Consider `CNC(=O)Nc1ccc(-c2ccc3ncnc(Nc4cccc(Cl)c4)c3c2)cc1`, for which the growth with SR leukemia is 27.6%; with RPMI-8226 leukemia it was 55.1%; in the assay on OVCAR-8 ovarian, 54.6%; in the assay with OVCAR-5 ovarian, 55.1%; in the assay on OVCAR-4 ovarian it was 69.7%; in the assay with SK-OV-3 ovarian it was 19.3%. For the same compound, the growth in the assay with IGROV1 ovarian is 12.3%; with OVCAR-3 ovarian it was 39.6%; in the assay with HS 578T breast, 46.5%; in the assay with NCI/ADR-RES ovarian, 57.6%.
As to `O=C(Nc1ccc(Oc2cccc(Cl)c2)c(Cl)c1)c1cccnn1`, the growth in the assay with SR leukemia is 87%; with RPMI-8226 leukemia, 71.1%; with OVCAR-8 ovarian, 91.7%; in the assay on OVCAR-5 ovarian, 91.1%; in the assay with OVCAR-4 ovarian it was 68.6%; in the assay on SK-OV-3 ovarian, 102%. Besides, the growth in the assay on IGROV1 ovarian is 91.4%; with OVCAR-3 ovarian it was 85.6%; in the assay with HS 578T breast, 106%; in the assay on NCI/ADR-RES ovarian it was 85%.
For `CN(C)Cc1ccc(NC(=O)c2cncc(C#Cc3cnc(N)c4ncccc34)c2)cc1C(F)(F)F`, the growth in the assay on SR leukemia was -4.79% (active); in the assay on RPMI-8226 leukemia, -40.4% (active); in the assay on OVCAR-8 ovarian, -32.8% (active); with OVCAR-5 ovarian it was -84.8% (active); in the assay with OVCAR-4 ovarian, -60.1% (active); with SK-OV-3 ovarian it was 105%. Also, the growth is 70.8% in the assay on IGROV1 ovarian, 102% in the assay with OVCAR-3 ovarian, 70.5% in the assay on HS 578T breast and 72.4% in the assay with NCI/ADR-RES ovarian.
In the case of `Nc1c(C(=O)Nc2cccc3ncccc23)sc2nc3c(cc12)CN(Cc1ccccc1)CC3`, the growth is 33.9% in the assay on SR leukemia; 58.4% in the assay on RPMI-8226 leukemia; 83% in the assay on OVCAR-8 ovarian; 88.8% in the assay with OVCAR-5 ovarian; 71.5% in the assay on OVCAR-4 ovarian; 78.4% in the assay on SK-OV-3 ovarian. Further, the growth in the assay with IGROV1 ovarian is 72.6%; with OVCAR-3 ovarian it was 80.1%; in the assay on HS 578T breast it was 76.9%; with NCI/ADR-RES ovarian, 87.9%.
For the compound `C/C(=C(\c1ccc(OCCN2CCCCCC2)cc1)c1ccc(OC(=O)c2ccccc2)cc1)c1ccc(Cl)cc1`, the growth is -16.1% (active) with SR leukemia; 13.1% in the assay on RPMI-8226 leukemia; 42.6% with OVCAR-8 ovarian; 68.5% in the assay with OVCAR-5 ovarian; 37.5% in the assay on OVCAR-4 ovarian; 77.1% in the assay on SK-OV-3 ovarian. Besides, the growth was 46.7% with IGROV1 ovarian, 61.8% in the assay on OVCAR-3 ovarian, 42% in the assay with HS 578T breast and 59% in the assay on NCI/ADR-RES ovarian.
As to `C=C[C@@]1(C)CC(=O)[C@@H](C(C)(C)c2cn(C)c3ccc(Br)cc23)C[C@@H]1O[Si](C)(C)C(C)(C)C`, the growth is 103% with SR leukemia; 87.5% in the assay with RPMI-8226 leukemia; 101% in the assay with OVCAR-8 ovarian; 106% in the assay with OVCAR-5 ovarian; 94.2% in the assay on OVCAR-4 ovarian; 115% in the assay with SK-OV-3 ovarian. Further, the growth is 112% in the assay on IGROV1 ovarian, 103% with OVCAR-3 ovarian, 112% in the assay on HS 578T breast and 101% in the assay with NCI/ADR-RES ovarian.
Regarding `CN(C)c1ccc(/C=C2\C=C(c3nc4ccccc4s3)OC2=O)cc1`, the growth in the assay with SR leukemia is 96.7%; in the assay on RPMI-8226 leukemia, 72%; in the assay with OVCAR-8 ovarian, 100%; in the assay with OVCAR-5 ovarian, 96.9%; in the assay on OVCAR-4 ovarian it was 81.7%; in the assay on SK-OV-3 ovarian, 86.8%. Further, the growth in the assay on IGROV1 ovarian was 89.7%; with OVCAR-3 ovarian, 102%; in the assay on HS 578T breast, 92.2%; in the assay on NCI/ADR-RES ovarian, 98.8%.
Regarding `CCCN(CCSSCCNc1nc(N(C)O)nc(N(C)O)n1)c1nc(N(C)O)nc(N(C)O)n1`, the growth in the assay on SR leukemia was 129%; in the assay on RPMI-8226 leukemia, 42.6%; with OVCAR-8 ovarian it was 70.9%; in the assay on OVCAR-5 ovarian, 58%; with OVCAR-4 ovarian it was 55%; in the assay on SK-OV-3 ovarian it was 57.1%. In addition, the growth was 83% in the assay on IGROV1 ovarian, 51.6% in the assay with OVCAR-3 ovarian, 131% with HS 578T breast and 85.1% in the assay on NCI/ADR-RES ovarian.
Turning to `Cc1c2ncccc2nc2[nH]c3ccc(OCCN(C)C)cc3c12`, the growth with SR leukemia is 12.8%; with RPMI-8226 leukemia, -31.6% (active); in the assay on OVCAR-8 ovarian, 11.5%; with OVCAR-5 ovarian, 47.5%; in the assay on OVCAR-4 ovarian, 27.5%; with SK-OV-3 ovarian, 38.1%. The growth in the assay with IGROV1 ovarian was 9.29% (active); in the assay with OVCAR-3 ovarian, 51.4%; with HS 578T breast, 47.9%; in the assay on NCI/ADR-RES ovarian, 24.8%.
With `C=C(C)[C@@H]1CC[C@]2(COC3CCCCO3)CC[C@]3(C)[C@H](CC[C@@H]4[C@@]5(C)C=C(C=O)C(=O)C(C)(C)[C@@H]5CC[C@]43C)[C@@H]12` (stereo not given in full), the growth in the assay with SR leukemia was -5.54% (active); with RPMI-8226 leukemia, -6.13% (active); in the assay on OVCAR-8 ovarian, -39.2% (active); in the assay on OVCAR-5 ovarian, -19% (active); with OVCAR-4 ovarian it was -34.7% (active); in the assay with SK-OV-3 ovarian it was -40% (active). For the same compound, the growth is -64.8% (active) in the assay with IGROV1 ovarian, -65.1% (active) with OVCAR-3 ovarian, -24.3% (active) in the assay on HS 578T breast and 1.89% (active) in the assay on NCI/ADR-RES ovarian.
As to `CC(C)NS(=O)(=O)/N=C1\NC(=O)NC1=C(Cl)Cl`, the growth in the assay with SR leukemia was 19.7%; in the assay on RPMI-8226 leukemia, 91.1%; in the assay with OVCAR-8 ovarian, 96.2%; with OVCAR-5 ovarian it was 115%; in the assay on OVCAR-4 ovarian, 106%; in the assay with SK-OV-3 ovarian, 102%. The growth in the assay on IGROV1 ovarian was 97.1%; in the assay with OVCAR-3 ovarian, 98.5%; with HS 578T breast, 97.9%; in the assay with NCI/ADR-RES ovarian it was 98.5%.
Regarding `Oc1nc(NCc2ccccc2)sc1/C=C1\C=Nc2ncccc21`, the growth was 2.17% (active) in the assay on SR leukemia; 87.1% in the assay with RPMI-8226 leukemia; 47.9% in the assay with OVCAR-8 ovarian; 82.2% in the assay with OVCAR-5 ovarian; 96.4% with OVCAR-4 ovarian; 53.9% with SK-OV-3 ovarian. The growth in the assay with IGROV1 ovarian is 67.2%; with OVCAR-3 ovarian it was 53.5%; in the assay on HS 578T breast, 53.2%; in the assay with NCI/ADR-RES ovarian it was 73.7%.
